# Bioassay records (PubChem BioAssay)
# HCMV inh = qHTS Assay for inhibitors of the human cytomegalovirus (HCMV). HFF cells, HCMV-luciferase reporter, 72 h; active compounds read low. activity change, negative = inhibition, % at 57.5 µM. actives 4.5% (n = 410,000). AID 1259415, 2018; in the data active = activity change below about -60%; inconclusive = no clear call, values can overlap the other calls; inactive = above about -39%; also: % is scaled to controls: 0 for no effect and ±100 for the full control effect
#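 Inhibition of viral replication was scored as loss of reporter luminescence in HFFs infected with HCMV-luciferase (MOI 1 PFU/cell) for 72 h; compounds tested at 2 doses, normalized to buffer and Salinomycin controls.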
# Pf growth 96h = Primary qHTS for delayed death inhibitors of the malarial parasite plastid, 96 hour incubation | P. falciparum luciferase reporter growth, 96 h | Potency, µM (top dose mostly 28.7 µM), for inactives: top-dose activity change, negative = inhibition, actives largely listed as inhibitors | actives 6.9% (n = 320,000) | AID 504834, 2011; also: potency is read from the fitted curve at half-maximal effect; % is scaled to controls: 0 for no effect and ±100 for the full control effect
#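 96 h incubation, 37 C, 5% CO2, of luciferase-reporter P. falciparum-infected RBCs (2% hematocrit, 0.05% parasitemia final) with test compounds; endpoint luminescence.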
# Shiga toxin inh = A qHTS for Small Molecule Inhibitors of Shiga Toxin. Vero cells, Shiga toxin protein synthesis inhibition reporter. inhibition, % at 38.7 µM. actives 9.2% (n = 290,000). AID 2315, 2010; in the data active = inhibition mostly above about 28%, no sharp cut-off; inactive = mostly below about 43%; also: 0% is about no effect
# HCV inhibitor = qHTS Assay for Inhibitors of Hepatitis C Virus (HCV); Potency, µM (series often up to 41.8 µM), for the others: top-dose activity change, negative = inhibition, hits mostly inhibitors; AID 651820, 2012; actives 3.4% (n = 340,000); Huh7.5.1 HCVcc-Cre infection, luciferase reporter, 44 h; also: potency is read from the fitted curve at half-maximal effect; % is scaled to controls: 0 for no effect and ±100 for the full control effect
#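 Seed cells (1,000/well) for 4 h; treat with compound and infect with HCVcc-Cre, moi about 0.5. Incubate 44 h, then detect luciferase activity.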
# Pf growth 48h = Primary qHTS for delayed death inhibitors of the malarial parasite plastid, 48 hour incubation. P. falciparum luciferase growth in erythrocytes, 48 h. Potency, µM (highest dose often 28.7 µM), for the others: at the highest dose activity change, negative = inhibition, most hits filed as inhibitors. actives 5.9% (n = 310,000); also: potency is read from the fitted curve at half-maximal effect; % is scaled to controls: 0 for no effect and ±100 for the full control effect
#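 Erythrocytes infected with P. falciparum carrying an integrated firefly luciferase reporter (2% hematocrit, 0.1% parasitemia final) were exposed to compounds in RPMI 1640 with 0.5% Albumax at 37 C, 5% CO2. Growth inhibition was scored as reduced luminescence.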
# CHX counter = Cycloheximide Counterscreen for Small Molecule Inhibitors of Shiga Toxin; cell reporter, cycloheximide protein synthesis inhibition counterscreen; max response, %; actives 12% (n = 300,000); in the data active = max response mostly above about 13%, no sharp cut-off; inactive = mostly below about 14%; also: read at 38.3 µM for the half of the compounds with a filed dose; 0% is about no effect
# The depositor's hits bear a star; i = inactive; ? = inconclusive; nt = no result given; + = active, no number; [ ] = dose if it differs, or a comment. This is a sample that favours compounds with a hit; in the whole collection about 21% have one here. Unless noted, calls follow the shape of the dose curve; as a rule, active = well fitted inhibition curve with a large enough effect; inconclusive = small, poorly fitted or top-dose-only effect, or another doubt; inactive = no such curve, though single readings can be large or run the other way.
SMILES,HCMV inh,Pf growth 96h,Shiga toxin inh,HCV inhibitor,Pf growth 48h,CHX counter
O=C(Nc1nc(-c2ccccc2)cs1)Nc1ccc(F)cc1F,-74.8*,-14.5%,59.3*,?,20.7%,27.7*
CC(/C=N/NC(=O)Cc1cc(=O)[nH][nH]1)=C\c1ccccc1,-11.4,28.5%,0.9,4.1%,26.1%,-0.6
COC(=O)c1c(NC(C)=O)sc(C(=O)Nc2ccccc2)c1C,124.4,-0.7%,27.8,-22.4%,30.3%,10.0
N#CC(C#N)=C1C=CC=CN1/C(=C\c1ccccc1)C(=O)c1cccs1,-19.4,?,57.4,-24.9%,-0.1%,23.9*
COc1ccc(-c2ncc3ccccn23)cc1,36.1,nt,145.2*,-17.0%,79.6%,41.4*
COc1cccc(NC(=O)COc2cc(O)c3c(c2)OC(C)(C)CC3=O)c1,44.1,-14.1%,24.6,-94.2%,42.1%,23.9*
Cc1nnc(Oc2ccccc2)c2ccccc12,-1.2,-26.8%,46.6*,?,-3.2%,23.5*
CC[C@@]1(c2ccccc2OC)ON(c2ccccc2C(F)(F)F)C1=O,?,?,nt,?,0.586µM*,nt
CCOc1ccc(-c2cc3nc(C4CCN(C(=O)OC(C)(C)C)CC4)c(C(=O)Nc4c(C)cccc4C)cn3n2)cc1,-18.2,nt,nt,nt,nt,nt
Cc1c(C(=O)NCc2ccccc2C(F)(F)F)sc(=O)n1Cc1ccc2ccccc2c1,-70.9*,nt,nt,nt,nt,nt
CC1(c2ccccc2)ON(c2ccccc2C(F)(F)F)C1=O (stereo not drawn),nt,?,nt,1.0%,4.15µM*,nt
CCOc1ccc(CNC(=O)c2ccc(NC(=O)N3CCCCc4ccccc43)cc2)cc1OC,10.4,nt,nt,nt,nt,nt
CCOc1cccc(NC(=O)C2CC(=O)N(C)C(=Nc3ccc(F)cc3)S2)c1 (stereo not drawn),-11.5,nt,nt,nt,nt,nt
O=C(NCc1cccc(Br)c1)C1CC(c2ccccc2[N+](=O)[O-])=NO1 (stereo not drawn),50.9,nt,nt,-20.4%,nt,nt
CC(=O)Nc1ccc(S(=O)(=O)NN=CCCc2ccccc2)cc1,-9.4,nt,nt,4.4%,nt,nt
Cn1c(=O)cc2c3c(c(N4CCCCC4)ccc31)C(=O)c1ccccc1-2,-25.1,-16.1%,6.6,?,?,2.3
COc1cc(C(=O)N2CCc3ccccc32)cc(OC)c1OC,27.7,-5.5%,0.9,0.0%,16.3%,1.0
Cc1ccc2nc(-c3ccc(Cl)cc3)c(Cc3ccccc3C(F)(F)F)n2c1,-21.3,nt,nt,nt,nt,nt
CCOc1cc(C#N)c(NC(=O)c2ccc(OC)c(S(=O)(=O)N3CCN(c4ccccc4)CC3)c2)cc1OCC,-9.1,nt,nt,nt,nt,nt
CCOc1ccc(CCNC(=O)COC(=O)c2ccc(OC(C)C)cc2)cc1OCC,-10.6,?,nt,?,11.7µM*,nt
CCCc1c(-c2cccc(Cl)c2)ncn1Cc1ccccc1OC,-23.0,nt,nt,nt,nt,nt
COc1cc2c(cc1OC)-c1c(OC)c(OC)cc3c1C(C2)N(C)CC3 (stereo not drawn),27.9,126.4%,-22.3,-32.1%,4.15µM*,-6.0
CC1(C(=O)O)CCC(C(=O)Nc2ccccc2O)C1(C)C (stereo not drawn),-15.0,11.7µM*,-22.5,9.2%,nt,-7.4
COc1ccc(Cl)cc1NC(=O)C1COc2ccccc2O1 (stereo not drawn),-5.1,-6.9%,44.9*,-21.0%,5.8%,38.1*
CCOc1ccc2c(c1)OC(c1ccccc1)(C(F)(F)F)NC2=O (stereo not drawn),27.5,0.233µM*,-4.3,2.9%,1.65µM*,-3.8
SMILES,HCMV inh,Pf growth 96h,Shiga toxin inh,HCV inhibitor,Pf growth 48h,CHX counter
Cc1cc(CNC(=O)c2cc(Br)ccc2Cl)nn1C,6.9,nt,-8.9,-16.9%,18.1%,-2.3
CCCN1C(=O)C(Cc2nc3ccccc3c(=O)n2-c2cccc(C)c2)c2ccccc21 (stereo not drawn),-18.1,nt,nt,nt,nt,nt
COCCCN1C(=O)c2ccc(C(=O)NCc3ccccn3)cc2C1=O,-33.6,18.8%,-3.5,-1.4%,1.9%,-4.1
CCCOC(=O)c1c(N)sc(C(=O)OCC)c1C,?,131.0%,+,-29.6%,74.4%,37.3*
CCOC(=O)c1sc(NC(=O)Nc2ccccc2)cc1C,-24.3,-106.8%,99.0*,?,-55.3%,151.5*
CCCCOc1nc2ccccc2nc1C(C#N)C(=O)NC1CCCCC1 (stereo not drawn),?,1.47µM*,-8.5,7.5%,12.1%,-4.4
Cc1ccc(C(C)C)c(OCCCN(C)Cc2ccccc2)c1,-26.9,?,10.5,-3.7%,13.1µM*,-2.6
O=C(/C=C/c1cccs1)c1ccc(Br)cc1,7.0,?,31.3,15.9%,-12.0%,39.9*
CC(C)CN(C)Cc1c(C(=O)N2CCc3ccccc3C2)nc2ccc(Cl)cn12,-8.4,?,-8.8,?,7.38µM*,0.8
COc1ccc2c(c1)CCc1cc(C(=O)N3CCN(c4ccc(N5CCOCC5)nn4)CC3)sc1-2,nt,?,16.8,10µM*,?,-1.9
COc1ccccc1N1CCN(C(=S)Nc2ccccc2)CC1,-10.6,?,nt,3.2%,0.1%,1.1
CCNc1ccc2noc3c2c1C(=O)c1ccccc1-3,-37.1,?,21.2,?,35.1%,16.6
Cc1nn(-c2ccccc2)c(C)c1C(=O)OCC(=O)c1c(N)n(CC(C)C)c(=O)n(C)c1=O,-79.2*,?,-8.9,5.62µM*,?,-1.6
CNC(=S)N1N=C(c2ccc(Br)cc2)CC1c1ccc(Br)cc1 (stereo not drawn),17.9,?,-3.3,?,nt,-2.1
O=C(NCCN1CCN(C(=O)Nc2ccccc2)CC1)Nc1ccccc1,?,5.22µM*,-12.5,-1.7%,nt,-5.8
O=C(NC(=S)Nc1ccc2c(c1)OCCO2)c1ccco1,72.2,178.7%,99.6*,-7.0%,0.0%,46.1*
CN1CCCNc2nc3ccccc3nc21,5.8,?,84.0*,13.3%,82.2%,35.1*
Cc1ccc(C(=O)COC(=O)COc2ccccc2[N+](=O)[O-])s1,-100.6*,12.4%,nt,30.0%,4.9%,nt
CC1CCc2nn(CC(=O)N3CCCCCC3)cc2C1 (stereo not drawn),12.2,-10.3%,26.0,2.5%,18.7%,16.1
Cc1ccc(C(=O)OCC(=O)NCc2ccccc2)s1,-23.2,nt,nt,nt,nt,nt
CCOC(=O)c1c[nH]c2c3c(ccc2c1=O)CCCC3,-11.6,?,44.6,?,0.329µM*,22.0*
CC(C)[C@@H](CO)NC(=O)c1ccc2c3n(nc2c1)-c1ccc(Cl)cc1CO3,-32.2,143.6%,46.2*,-11.7%,129.5%,33.8*
CSc1ccccc1OCc1cc(C(=O)NCc2cnc(C)cn2)no1,-3.0,28.6%,-5.1,1.2%,47.3%,6.8
